Compounds with a hit are over-represented: about 11% of the library has one in this group of screens.
OTUD3 block = blocks human OTUD3 ubiquitin-rhodamine cleavage. Q5T2D3. purified OTUD3, Ub-rhodamine fluorescence, 2 h. inhibition, % at 25 µM. 47,000 tested, 0.7% active. AID 1645858
USP17 inh = inhibitors of human USP17 deubiquitinase; purified USP17, Ub-rhodamine cleavage fluorescence, 3 h; inhibition, % at 50 µM; 47,000 tested, 6.5% active; A8MUK1
USP30 block = blocks human USP30 ubiquitin-rhodamine cleavage; purified USP30, Ub-rhodamine cleavage fluorescence; inhibition, % at 25 µM; 47,000 tested, 5.3% active; Q70CQ3
Target sequence (Q70CQ3 whole entry, looked up): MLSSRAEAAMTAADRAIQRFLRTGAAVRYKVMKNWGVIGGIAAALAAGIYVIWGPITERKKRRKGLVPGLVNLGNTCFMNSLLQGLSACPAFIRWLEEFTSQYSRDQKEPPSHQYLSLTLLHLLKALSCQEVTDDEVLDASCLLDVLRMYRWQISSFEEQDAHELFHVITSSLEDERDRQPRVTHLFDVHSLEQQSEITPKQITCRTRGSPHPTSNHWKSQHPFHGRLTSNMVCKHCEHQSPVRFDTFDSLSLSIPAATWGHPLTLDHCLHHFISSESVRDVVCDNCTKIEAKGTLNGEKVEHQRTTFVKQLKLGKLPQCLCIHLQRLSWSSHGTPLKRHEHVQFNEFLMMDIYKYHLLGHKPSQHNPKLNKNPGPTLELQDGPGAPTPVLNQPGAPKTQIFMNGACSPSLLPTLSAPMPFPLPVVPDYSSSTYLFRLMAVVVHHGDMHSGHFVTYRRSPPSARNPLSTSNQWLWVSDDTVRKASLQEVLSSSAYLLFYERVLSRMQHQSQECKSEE
USP28 block = blocks human USP28 ubiquitin-rhodamine cleavage; Q96RU2; purified USP28, Ub-rhodamine cleavage fluorescence, 30 min; AID 1645857; inhibition, % at 25 µM; 47,000 tested, 3% active
The depositor's hits bear a star; . = no result shown. Cut-off read from the data, not from the text of the source: active = inhibition above about 30%; inactive = the rest.

SMILES	OTUD3 block	USP17 inh	USP30 block	USP28 block
COc1cccc(NC(=O)N2CCCC2c2cccs2)c1 (centres undefined)	0	-6	0	0
O=[N+]([O-])c1ccc(-c2nc3ccccn3c2Br)cc1	12	39*	44*	7
Cc1ccc(NC(=O)C2C3C=CC4(O3)C2C(=O)N(CCCN2CCN(Cc3ccccc3)CC2)C4C(=O)NC2CCCCC2)cc1C (centres undefined)	-4	-4	-1	0
O=c1cc(Cc2ccccc2)nc2c(-c3ccccc3)c(COc3ccccc3)[nH]n12	23	11	40*	41*
C[C@@H](C(=O)NCc1ccc(F)cc1)N1C(=O)N2CCc3c([nH]c4ccccc34)[C@@]2(C)C1=O	-6	59*	46*	36*
COc1cccc(NC(=O)C2C3C=CC4(O3)C2C(=O)N(CCc2ccc(Cl)cc2)C4C(=O)NC2CCCCC2)c1 (centres undefined)	9	6	7	13
CC(=O)N(O)CCC[C@@H]1NC(=O)[C@H](CCCN(O)C(C)=O)NC1=O	9	36*	-11	19
CCC(C)NC(=O)CSc1nc(-c2ccccc2)c(C#N)c(=O)[nH]1 (centres undefined)	-3	0	.	.
Cc1cccc(NS(=O)(=O)c2cc(C(=O)Nc3ccccc3)ccc2Cl)c1	10	17	11	7
COc1cccc(NC(=O)Cn2c(COc3ccccc3)nc3ccccc32)c1	0	63*	27	2
Clc1ccc2nc(COc3ccccc3Cc3ccccc3)[nH]c2c1	10	31*	10	5
O=C(NCc1ccncc1)c1ccc(Cn2cnc3ccccc3c2=O)o1	0	-1	-10	9
Cc1ccc(-c2cc(C#N)c(=O)n(Cc3ccc(F)cc3)c2)cc1	-1	41*	0	-8
O=c1ncn(Cc2ccc3c(c2)OCO3)cc1-c1ncc(C(F)(F)F)cc1Cl	2	51*	46*	3
Cc1ccccc1Cn1c(=O)n(Cc2ccc(C(=O)NC3CCN(Cc4ccccc4)CC3)cc2)c(=O)c2ccccc21	9	17	29	17
Cc1ccc(-n2nnc(C(=O)NC(C)C)c2C2CC2)cc1	2	0	-8	0
COc1ccc(Nc2nc3c(S(=O)(=O)c4ccc(C(C)C)cc4)nnn3c3ccccc23)cc1	6	24	32*	10
FC(F)(F)c1cccc(-c2cnc3sc(NCCc4ccccn4)nn23)c1	-11	-1	-31	-12
CC1(C)Oc2ccc(C(=O)N3CCC([C@@H]4NC(=O)N[C@H]5OCCC[C@H]54)CC3)cc2NC1=O	6	-1	32*	8
C/C=C/[C@@H]1C=C[C@@H]2C[C@H](C)CC[C@H]2[C@]1(C)C(O)=C1C(=O)[C@H](CO)N(C)C1=O	13	27	24	16
Cc1ccc(C(=O)C(C)OC(=O)c2cc3ccccc3oc2=O)cc1 (centres undefined)	2	47*	.	.
COC(=O)c1ccc(Cn2cnc3ccc(Br)cc3c2=O)o1	2	-13	-5	80*
Cc1cccc2nc(-c3cccnc3)c(NC3CCCC3)n12	8	2	16	43*
COc1ccc(Cn2nc(-c3ccccc3)cc2-c2ccccc2O)cc1	23	12	43*	21
COc1ccc(CNC(=O)CCn2c(=O)c3sccc3n(Cc3cccc([N+](=O)[O-])c3)c2=O)cc1	14	11	13	11
SMILES	OTUD3 block	USP17 inh	USP30 block	USP28 block
Fc1ccc(-c2nnc(CN3CCN(c4ccc(C(F)(F)F)cn4)CC3)o2)cc1	-3	-6	-257	-6
O=C(CCc1nnc2n(Cc3ccccc3)c(=O)c3ccccc3n12)N1CCCC1	5	6	17	7
Cc1cc(C)cc(NS(=O)(=O)c2cc3c4c(c2)CCN4C(=O)CC3)c1	13	11	19	20
COc1cc2cc(Oc3ccc4ccc(=O)oc4c3)c(=O)oc2cc1O	0	-4	34*	7
COc1cc(O)c2c(c1)C1=CC(=O)C(O)=C[C@]1(C)OC2=O	41*	46*	48*	36*
O=C(NCC1CC1)[C@H]1CO[C@H]2CCN(Cc3ccoc3)C[C@H]2C1	3	-11	3	4
CCCCNc1nc2ccncc2n(Cc2ccccc2)c1=O	3	30	.	.
CCCC1Cc2c(sc3nc(SCc4ccccc4Cl)nc(N)c23)CO1 (centres undefined)	-14	40*	-2	-7
Cc1ccc(C)c(NC(=O)C[n+]2cc(-c3ccc(F)cc3)n3c2CCC3)c1	10	6	7	9
CNC(=O)[C@@]12CCC3(CCN(C(=O)Nc4ccc(OC)cc4)CC3)[C@@H]1CN(C)C2	-4	-6	-47	-4
CCOC(=O)c1cccc(NC(=O)Cc2nc(-c3ccc(OC)cc3)no2)c1	0	-9	-4	8
COc1ccccc1NC(=O)CSc1nc2ccccc2n1S(=O)(=O)c1cc([N+](=O)[O-])ccc1C	-2	-50	-44	4
CC(=O)N1[C@@H](CNC(=O)Cc2ccc(O)cc2)C[C@@]2(C)[C@@H](O)CCCC[C@@H]12	10	2	4	4
CC(C)(C)C(=O)COC(=O)c1c2c(nc3ccccc13)CCCCC2	3	11	6	2
Cc1ccc(C)c(NC(=O)CSc2nnc(Cc3cccc4ccccc34)n2C)c1	2	-13	0	45*
O=C(COc1ccc(Cl)cc1)NCc1nnc(SCC(=O)N2CCN(c3ccccc3)CC2)o1	8	41*	39*	5
O=C(COc1ncnc2ccccc12)Nc1ccc(OCc2ccccc2)cc1	-1	48*	.	.
CCC(C)N(CCNC(=O)CC1Oc2ccccc2NC1=O)C1CCCCC1 (centres undefined)	-1	-12	-10	-8
O=C(NCc1cccnc1)c1ccc(Cn2cnc3ccccc3c2=O)o1	15	7	20	23
O=C(Cc1nnc(-c2cnccn2)o1)Nc1ccc(Cl)cc1	18	10	38*	23
C[C@@H](C(=O)NCc1ccc2c(c1)OCO2)N1C(=O)N2CCc3c([nH]c4ccccc34)[C@@]2(C)C1=O	5	30	33*	15
Cc1csc2c(C3CCN(C(=O)C4CC4)CC3)nc(C)n12	9	15	16	11
Cc1cc(NC(=O)/C=C/c2ccccc2)c2ccccc2n1	-17	-23	-53	-11
COc1ccc(C(CNC(=O)Cn2cnc3ccccc3c2=O)N(C)C)cc1 (centres undefined)	6	16	14	12
Cc1c(C(=O)NCCCN2CCOCC2)oc2ccc3c(c12)C(=O)CC1(CCCC1)O3	-6	-14	-6	-2
COc1ccc(S(=O)(=O)N(C)C)cc1NC(=O)COC(=O)c1ccccc1	-4	43*	14	15
O=c1c(Cc2ccccc2)coc2ccccc12	12	12	24	50*
NC(=O)c1cc2cc(F)ccc2nc1C1CCN(C(=O)c2ccncc2)CC1	-7	-1	12	0

Bioassay records as filed in PubChem BioAssay.
